This is one part of a sample in which hits are shown more often than they occur.
Pf Dd2 growth = qHTS Primary assay for Inhibitors of Plasmodium falciparum Dd2 growth in vitro; P. falciparum Dd2 growth, SYBR Green, 72 h; AID 1347417, 2020; 4.3% of 120,000 active; Potency, µM (series often up to 28.9 µM), actives largely listed as inhibitors; active = well fitted inhibition curve with a large enough effect; note: nearly all actives have a fitted effect of over 65% in size
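Readout: SYBR Green fluorescence, 485 nm excitation, 535 nm emission, after ~16 h lysis at 37C. Before that, Dd2-infected red cells (2.5% hematocrit) grew 72 h with compound, 29 uM top final concentration.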
A number is an active result; i = inactive; [ ] = dose if it differs, or a comment.

SMILES	Pf Dd2 growth
Cc1ccc(/C=C(\C#N)C(=O)Nc2cccc(Cl)c2)o1	i
C=CCN1CCN(C(=O)[C@@H]2Cc3c[nH]c4cccc(c34)[C@H](CC(C)C)N2)CC1	11µM
COc1ccc(NC(=O)Cn2cccc2-c2nc(-c3ccc(F)cc3)no2)cc1Cl	11µM
O=C(Nc1ccc2ncnc(N3CCCC3)c2c1)c1cccc(Br)c1	i
CC(C)n1c(CNC(=O)C[C@H]2NC(=O)c3ccccc3NC2=O)nc2ccccc21	i
CC(C)(C)NC(=O)N1CC[C@H]2C(=O)NCCCCCN(Cc3cccnc3)[C@@H]2C1	i
O=C(c1ccncn1)N1C[C@@H](COCC2CC2)[C@H](c2ccncc2)C1	i
O=C(NC1CCCC1)c1ccc(CSc2nc3cccnc3n2Cc2ccccc2)cc1	i
O=C(c1ccc2nccnc2c1)N1CCn2nc(Cc3ccccc3)cc2C1	i
COCCN1CCN(C[C@@H]2C=C(C)[C@H](Cc3nnc(C)o3)C[C@H]2C(C)C)CC1	i
Cc1cc(N2CCC(NCc3nc[nH]c3C)CC2)nc(-c2ccccc2O)n1	10µM
Cc1ncc(CC(=O)N2CCC3(CC2)CC(C(=O)O)N(C)C3)c(=O)[nH]1 (stereo unspecified)	i
Cc1ccncc1-c1c(C)nn2c1N(Cc1ccc(C(=O)O)cc1)CCC2	i
Cc1nc2c(C(=O)NCCc3ccccc3)c[nH]n2c(=O)c1Cc1ccc(F)cc1Cl	i
Cc1noc(C)c1[S+](=O)([O-])N1CCC2(CC1)Cc1ccccc1NC2=O	i
O=C(c1ccc(Cl)cc1)N1CCC(N2CC3CCCN3C2=O)CC1 (stereo unspecified)	i
CCCCCN1C(C(=O)c2ccccc2)=C(NC(C)=O)c2ccccc2S1(=O)=O	i
COc1ccc(CC(=O)NCc2cccc(SC)c2)cc1	i
CCOC(=O)c1c(NC(=O)C(C)Sc2cn(CCNC(=O)c3c(F)cccc3F)c3ccccc23)sc2c1CCC2 (stereo unspecified)	7.94µM
COc1ccc(-c2noc(-c3ccc(N4CCCOCC4)nc3)n2)cc1	i
COc1ccc(C2CCC(=O)N2Cc2ccc(F)cc2)cc1 (stereo unspecified)	i
Cc1ccc(NC(=O)c2cnn3c2NC(c2ccccc2)=CC3c2ccccc2)cc1 (stereo unspecified)	i
COc1cc(NC(=O)N2CCCC(Cn3cnc4cccnc43)C2)cc(OC)c1 (stereo unspecified)	i
OC1CCOC2(CCN(Cc3ccncc3)CC2)C1 (stereo unspecified)	i
CSc1ccc(-c2ccc3c(c2)C(=O)N2CCN(C(=O)CCC(=O)O)C[C@H]2C(=O)N3)cc1	i
SMILES	Pf Dd2 growth
Cc1cccc(CN2CCCC3(CCN(c4cc(C)nc(N)n4)C3)C2=O)c1 (stereo unspecified)	i
COCCc1noc(-c2nc(-c3ccccc3F)no2)n1	i
CCN(CC)Cc1ccc2c(c1)CN(C(=O)c1cccc(F)c1)CCO2	6.31µM
Cc1nc(-c2ccc(OC3CCN(C(=O)c4[nH]nc5c4COc4ccccc4-5)C3)cc2)no1 (stereo unspecified)	i[5.79 µM]
COCCNC(=O)[C@H]1C[C@H](Oc2cccnc2)CN1C(=O)c1cccs1	i
CCOC(=O)C1CCCCN1C(=O)c1c(C)oc2c1CN(Cc1cccc(F)c1)CC2 (stereo unspecified)	6.31µM
Cc1cc2c(cc1C)NC(CC(=O)Nc1cccc(C)c1C)C(=O)N2 (stereo unspecified)	3.2µM
O=C(C1CCC(CNS(=O)(=O)c2cccs2)CC1)N1CCN(c2ccc(Cl)cc2)CC1 (stereo unspecified)	13µM
Cn1cc(CN2CCN(c3cnccn3)CC2)c(-c2ccc(C3CCCCC3)cc2)n1	10µM
CCOc1ccc(NC(=O)Cn2cc(C(=O)c3ccco3)c3ccccc32)cc1	i
COc1cccc(N2C(=O)NC(=NC3CCCCC3)C23CCCN(C(=O)c2ccccc2OC)C3)c1 (stereo unspecified)	i
O=c1cc(-c2cccnc2)oc2c(-c3ccccc3F)nccc12	i
O=C1CCN(C(=O)Nc2ccccc2)CCCC(c2nc(-c3cccnc3)no2)CCN1 (stereo unspecified)	i
CCOc1ccccc1CN1CCN(Cc2nccn2CC)CC1CCO (stereo unspecified)	i
N#Cc1ccc(C(=O)Nc2ccc([C@@H](O)[C@H]3COCC(=O)N3Cc3ccc(F)cc3)cc2)cc1	10µM
COc1ccc(CN2CCC3(CC2)CNC(=O)c2ccccc2O3)cc1	i
COc1ccccc1CNC1(Cc2cc(C(C)(C)C)on2)COC1	i
COc1ccc2[nH]c3c(c2c1)CCNC31CCN(C(=O)Cc2ccncc2)CC1	i
COc1ccc2nc(C[C@@H]3C[C@@H](C(C)C)[C@H](CNC(=O)NC4CCCCC4)C=C3C)[nH]c2c1	i
CCCN(CC1CCOC1)S(=O)(=O)c1ccc(F)c(C)c1 (stereo unspecified)	i[5.79 µM]
COc1cccc([S+](=O)([O-])N2CCn3ncc(C(=O)N4CCOCC4)c3C2)c1	i
O=C([C@@H]1C[C@H](Oc2ccccc2)CN1C(=O)CC1CCCC1)N1CCCC1	i

Compound activity from PubChem BioAssay.
